# Activity calls are given as the source filed them.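 Rule for the calls: active = viability loss from added drug above about 55%, and viability with drug at most 40%, in both replicates (limit read from the data, passing the limit was not always enough); inconclusive = both conditions met in only one replicate; inactive = neither replicate meets both conditions.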
# Assay: reversal of MRP1-mediated doxorubicin resistance, pilot screen, H69AR cells, doxorubicin co-treatment (AID 601)
# Conditions: H69AR cells + 2 uM doxorubicin, CellTiter-Glo, 72 h; at 10 µM; stronger effect = higher value
row,SMILES,differential viability (reversal)
1,Cc1cccc2c(=O)oc(-c3ccc4c(c3)C(=O)N(CC3CCCO3)C4=O)nc12 (stereo not given),5.85% (inactive)
2,CC(=O)NC(C)C(=O)OCc1ccc(Cl)cc1Cl (stereo not given),7.35% (inactive)
3,CC1CCCC(C)N1C(=O)CSc1nnc(-c2cccs2)o1 (stereo not given),-1.69% (inactive)
4,CC(C)N(C(=O)N1CCC(c2nc(-c3ccncc3)no2)CC1)C(C)C,-3.66% (inactive)
5,COc1ccccc1NC(=O)N(Cc1ccco1)Cc1cc2cccc(C)c2[nH]c1=O,1.06% (inactive)
6,NC(CO)C(=O)NNCc1ccc(O)c(O)c1O (stereo not given),8.12% (inactive)
7,Cc1csc(NC(=O)Nc2cccc(Cl)c2)n1,8.58% (inactive)
8,CCCCOc1ccccc1C1C(C(N)=O)=C(C)Nc2nnnn21 (stereo not given),6.69% (inactive)
9,CC(C)Oc1cc2oc(=O)c3c(c2cc1Cl)CCC3,19.7% (inactive)
10,Cc1cccc(C)c1OCC(=O)Nc1cccc(NC(=O)c2ccco2)c1,1.53% (inactive)
11,CCOC(=O)c1cnc2c(OC)cccc2c1N1CCN(c2ccc(OC)cc2)CC1,20.9% (inactive)
12,CC(C)CCNC(=O)C(C)N(Cc1ccc(F)cc1)C(=O)c1ccc(CN2CCCCC2)o1 (stereo not given),-0.095% (inactive)
13,CCn1nc(C(=O)O)c(=O)c2cc3c(cc21)OCO3,6.56% (inactive)
14,CC(=O)O[C@H]1C[C@@H]2CC[C@@H]3[C@H](CC[C@@]4(C)[C@H]3C[C@H]([N+]3(C)CCCCC3)[C@@H]4OC(C)=O)[C@@]2(C)C[C@@H]1[N+]1(C)CCCCC1,-4.76% (inactive)
15,COc1ccc(S(=O)(=O)Nc2cccc(C)n2)c2ccccc12,13.8% (inactive)

# Reference: PubChem BioAssay
